Unmarked numbers belong to inactive results. Inconclusive results are not listed. Activity calls are given as the source filed them. Calls come from the whole dose curve; as a rule, active = well fitted curve in the direction sought with a large enough effect; inconclusive = small, poorly fitted or top-dose-only effect, or another doubt; inactive = no such curve, though single readings can be large; an effect the other way counts as inactive or inconclusive.
Tested on: not listed separately
Experiment: Inducers of the Endoplasmic Reticulum Stress Response (ERSR) in human glioma: Validation (AID 504836); note: 0% is about no effect
Settings: human glioma cells, ER stress response reporter; series mostly up to 38.3 µM; activation: at the top concentration
Procedure, shortened: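 Stably transfected U87-MG glioma cells carrying a GRP78-based luciferase sensor; 16 h compound incubation. Luminescence end-point read 10 min after Bright-Glo addition at room temperature.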

| SMILES | activation [%] | outcome |
| --- | --- | --- |
| CC[N+](CC)(CC)CCOc1cccc(OCC[N+](CC)(CC)CC)c1OCC[N+](CC)(CC)CC | -5.57 |  |
| CC(C)C[C@H]1C(=O)N2CCC[C@H]2[C@]2(O)O[C@](NC(=O)[C@@H]3C=C4c5cccc6[nH]c(Br)c(c56)C[C@H]4N(C)C3)(C(C)C)C(=O)N12 | 2.76 |  |
| CCN(CC)CCOC(=O)c1ccc(N)cc1 | 1.92 |  |
| NC(N)=NC(=O)Cc1c(Cl)cccc1Cl | -3.77 |  |
| CC(=O)OCC1=C(C(=O)O)N2C(=O)[C@@H](NC(=O)Cc3cccs3)[C@H]2SC1 | 2.12 |  |
| CC(=O)N1CCN(c2ccc(OC[C@H]3CO[C@](Cn4ccnc4)(c4ccc(Cl)cc4Cl)O3)cc2)CC1 | -1.15 |  |
| NC(=O)c1cnccn1 | -2.75 |  |
| CC(C)(C)NCC(O)c1cc(O)cc(O)c1 (stereo unspecified) | 2.91 |  |
| NC(Cc1ccc(Cl)cc1)C(=O)O (stereo unspecified) | -3.39 |  |
| CCN(CC)CCNC(=O)c1ccc(N)cc1 | -0.55 |  |
| C[N+](C)(C)CCCCCC[N+](C)(C)C |  | inactive |
| CCN(CC)CCNC(=O)c1cc(S(C)(=O)=O)ccc1OC | -1.39 |  |

Molecular target: Ubiquitin carboxyl-terminal hydrolase 1 (Homo sapiens) (UniProt O94782)
Experiment: Inhibitors of USP1/UAF1: Pilot qHTS (AID 504865); note: nearly all actives have a fitted effect of over 35% in size; note: potency is the fitted concentration of half-maximal effect;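 for activity change, negative = inhibition: rhodamine fluorescence freed from ubiquitin-rhodamine substrate followed over time; top concentration of the series differs between compounds; % is set by controls: 0 for no effect and ±100 for the full control effect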
Settings: purified USP1/UAF1, Ub-rhodamine cleavage fluorescence; series mostly up to 114 µM; activity change, negative = inhibition: at the top concentration
Procedure, shortened: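 Enzyme-free wells gave the negative control, while test wells held 1nM USP1/UAF1 preincubated with compound for 15 min at room temperature. Ub-Rho at 150nM final started the reaction, and fluorescence at 480/540 nm was recorded kinetically.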

Chain of Ubiquitin carboxyl-terminal hydrolase 1 (Homo sapiens) (O94782 whole entry, looked up): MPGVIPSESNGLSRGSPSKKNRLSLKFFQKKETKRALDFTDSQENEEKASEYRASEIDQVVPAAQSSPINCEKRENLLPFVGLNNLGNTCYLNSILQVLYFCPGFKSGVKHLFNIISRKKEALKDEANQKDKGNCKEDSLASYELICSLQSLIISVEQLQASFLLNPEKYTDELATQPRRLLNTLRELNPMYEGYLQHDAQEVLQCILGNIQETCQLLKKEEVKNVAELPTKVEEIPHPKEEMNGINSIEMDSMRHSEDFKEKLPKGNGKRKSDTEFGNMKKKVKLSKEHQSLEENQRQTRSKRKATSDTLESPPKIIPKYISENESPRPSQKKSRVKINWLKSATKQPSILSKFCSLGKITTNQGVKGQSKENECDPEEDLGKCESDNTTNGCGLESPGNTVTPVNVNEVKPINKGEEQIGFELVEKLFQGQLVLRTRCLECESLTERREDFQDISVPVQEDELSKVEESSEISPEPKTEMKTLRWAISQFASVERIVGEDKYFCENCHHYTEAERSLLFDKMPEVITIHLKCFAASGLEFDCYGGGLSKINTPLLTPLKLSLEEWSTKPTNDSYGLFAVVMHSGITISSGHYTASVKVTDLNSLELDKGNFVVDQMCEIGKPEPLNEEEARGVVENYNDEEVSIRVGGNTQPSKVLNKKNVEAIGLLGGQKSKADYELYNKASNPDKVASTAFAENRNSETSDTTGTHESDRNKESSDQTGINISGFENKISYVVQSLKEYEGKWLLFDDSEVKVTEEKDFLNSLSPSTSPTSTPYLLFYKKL

| SMILES | activity change, negative = inhibition | Potency |
| --- | --- | --- |
| CC(C)(C)NCC(O)c1cc(Cl)c(N)c(C(F)(F)F)c1 (stereo unspecified) | -11.2% |  |
| CC[N+](CC)(CC)CCOc1cccc(OCC[N+](CC)(CC)CC)c1OCC[N+](CC)(CC)CC |  | inactive |
| CC(C)C[C@H]1C(=O)N2CCC[C@H]2[C@]2(O)O[C@](NC(=O)[C@@H]3C=C4c5cccc6[nH]c(Br)c(c56)C[C@H]4N(C)C3)(C(C)C)C(=O)N12 | -5.67% |  |
| NNc1ccccc1 | 0.0447% |  |
| O=C1CN=C(c2ccccc2)c2cc([N+](=O)[O-])ccc2N1 | -6.66% |  |
| O=C1Nc2ccc(Cl)cc2C(c2ccccc2)=NC1O (stereo unspecified) | -2.64% |  |
| O=C1OC(c2ccc(O)c(S(=O)(=O)O)c2)(c2ccc(O)c(S(=O)(=O)O)c2)c2c(Br)c(Br)c(Br)c(Br)c21 |  | 50.1 µM (active) |
| CC(C)(C)c1ccc(O)cc1 | -6% |  |
| CC(=O)N1CCN(c2ccc(OC[C@H]3CO[C@](Cn4ccnc4)(c4ccc(Cl)cc4Cl)O3)cc2)CC1 | -13.8% |  |
| COc1ccc2c(c1)C13CCCC[C@@H]1C(C2)N(C)CC3 (stereo partly specified) | 3.31% [at 54.9 µM] |  |
| Oc1ccc(Cl)cc1 |  | inactive |
| C[C@]12CC[C@@H]3c4ccc(OC(=O)N(CCCl)CCCl)cc4CC[C@H]3[C@@H]1CC[C@@H]2O |  | 50.1 µM (active) |
| CCC1(CC)C(=O)C=CNC1=O |  | inactive |
| FC1(F)C(F)(F)C(F)(F)C2(F)C(F)(F)C(F)(F)C(F)(F)C(F)(F)C2(F)C1(F)F (stereo unspecified) |  | 79.4 µM (active) |
| O=C1Nc2ccc(Cl)cc2C(c2ccccc2Cl)=NC1O (stereo unspecified) | -9.43% |  |
| CN1C(=O)CC(=O)N(c2ccccc2)c2cc(Cl)ccc21 | -5.99% |  |
| CCCC(C)(COC(N)=O)COC(N)=O | 0.482% |  |
| CN1C(=O)NC(=O)C(C)(C2=CCCCC2)C1=O (stereo unspecified) |  | inactive |
| COC1CC(=C(c2cccs2)c2cccs2)C[N+](C)(C)C1 (stereo unspecified) | -7.07% |  |
| Nc1nc(N)nc(NC2CC2)n1 | -0.366% |  |
| CCC1(c2ccccc2)C(=O)N(COC)C(=O)N(COC)C1=O | -2.67% |  |
| CN1C(=O)COc2c(C(=O)NC3CN4CCC3CC4)cc(Cl)cc21 (stereo unspecified) | 1.51% |  |
| Cc1nnc2n1-c1ccc(Cl)cc1C(c1ccccc1Cl)=NC2 | -0.449% |  |
| Clc1ccc2c(c1)C(c1ccccc1)=NCc1nncn1-2 | -3.66% |  |

— PubChem BioAssay (NCATS)
